# Screen size: about 200,000 compounds; about 720 (0.36%) were called active. About 8% were inconclusive and are not listed. The call rests on the fitted dose curve; in most records, active means well fitted activation curve with a large enough effect; inconclusive means small, poorly fitted or top-dose-only effect, or effect the other way, or another doubt; inactive means flat fitted curve, though single readings scatter. Some of the results follow.
# Target: Lysosomal alpha-glucosidase (Homo sapiens) (UniProt P10253)
# Assay: qHTS Assay for Activators of Human alpha-Glucosidase as a Potential Chaperone Treatment of Pompe Disease; further: nearly all actives have a fitted effect of over 80% in size
# Details: purified enzyme, 4-MU-alpha-glucoside fluorescence, 20 min; series mostly up to 76.9 µM
# Method in brief: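 Compounds titrated up to 77 uM against 4 nM enzyme and 400 uM methylumbelliferyl substrate at room temperature, 20 min, pH 5.0. Basic stop, then 4-methylumbelliferone fluorescence (365/440 nm) normalized to no-enzyme and enzyme controls; Hill-equation AC50.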
# Potency means the concentration at half of the fitted maximal effect.
row,Compound,Potency
1,CSc1nnc(-c2cccn(Cc3cccc(Cl)c3)c2=O)o1,28.2 µM (active)
2,O=c1[nH]cnc2nc(-c3ccccc3)c(-c3ccccc3)nc12,35.5 µM (active)
3,COc1ccc(CCNC(=O)CSc2nc(-c3ccc(OC)c(OC)c3)ccc2C#N)cc1,28.2 µM (active)
4,CCC(=O)Nc1c(S(=O)(=O)c2ccccc2)c2nc3ccccc3nc2n1Cc1ccccc1,39.8 µM (active)
5,Cc1ccc2cc3c(nc2c1)N(c1ccccc1)CC3,22.4 µM (active)
6,Cc1cccc(C2=NN(c3ccc(Br)cc3)[C@@H](C(=O)N3CCOC3=O)[C@@H]2c2ccc(F)cc2)c1,31.6 µM (active)
7,CCCc1cc(=O)n2c([nH]c3ccccc32)c1C#N,39.8 µM (active)
8,CC(C)CCn1c(N)c(S(=O)(=O)c2cccs2)c2nc3ccccc3nc21,35.5 µM (active)
9,COC(=O)C1=CN(C)C=C(C(=O)OC)C1c1ccc(Cl)cc1Cl,25.1 µM (active)
10,COP(=O)(OC)c1nc(-c2cccc3ccccc23)oc1NCc1ccccc1,35.5 µM (active)
11,CCCCN(CC)CCNC(=O)CCC(=O)Nc1ccc2nc(N3CCN(C)CC3)cc(C)c2c1,28.2 µM (active)
12,CC(C)n1c(=NC(=O)c2ccco2)c(C#N)cc2c(=O)n3ccccc3cc21,31.6 µM (active)
13,CC(C)(C)c1cc(C(F)(F)F)c(C#N)c(=O)[nH]1,35.5 µM (active)
14,c1ccc(Cn2c(-c3ccco3)nc3nc4ccccc4nc32)cc1,35.5 µM (active)
15,Cc1cc(C)c2c(n1)nn1c(NCCCN(C)C)cc(C)nc21,39.8 µM (active)
16,CCCCC[n+]1cccc2c3ccccc3ccc21,35.5 µM (active)
17,Cc1ccc2nc3c(cc(C#N)c(=O)n3CCN3CCOCC3)c(=O)n2c1,28.2 µM (active)
18,CCc1cc(=O)n2c([nH]c3ccccc32)c1C#N,28.2 µM (active)
19,c1ccc(CCNc2ccnc3cc4ccccc4cc23)cc1,22.4 µM (active)
20,CCC(NC(=O)OC(C)(C)C)C(=O)Oc1ccc2c3c(c(=O)oc2c1)CCC3 (stereo not drawn),35.5 µM (active)
21,Cc1ccc2c(c1)Cc1nc3ccccc3nc1-2,35.5 µM (active)
22,CCCCOc1ccccc1C1C(C(=O)OC)=CN(CC)C=C1C(=O)OC,35.5 µM (active)
23,CC(C)OCCCn1c(-c2ccco2)nc2nc3ccccc3nc21,35.5 µM (active)
24,COc1ccc2cc3cc(C(=O)NCCN4CCc5ccccc5C4)oc3nc2c1,35.5 µM (active)

row,Compound,Potency
1,N#Cc1c(N)n(CCNC(=O)c2ccccc2)c2nc3ccccc3nc12,7.94 µM (active)
2,Cc1cc(=O)oc2cc(OC(=O)c3cncc(Br)c3)ccc12,17.8 µM (active)
3,COC(=O)C1=CN(CC2CCCO2)C=C(C(=O)OC)C1c1cc(OC)c(OC)c(OC)c1 (stereo not drawn),35.5 µM (active)
4,COC(=O)C1=CN(C2CC2)C=C(C(=O)OC)C1c1ccc(C(=O)OC)cc1,35.5 µM (active)
5,Cc1cc(-c2nc3cccnc3s2)ccc1NS(=O)(=O)c1ccc2c(c1)OCCO2,35.5 µM (active)
6,CCC(C)NC(=O)CCC(=O)Nc1ccc2nc(N3CCOCC3)cc(C)c2c1 (stereo not drawn),35.5 µM (active)
7,CN(C)CCNc1oc(/C=C/c2ccccc2)nc1C#N,35.5 µM (active)
8,CCCc1cc(=O)oc2c(C)c(O)c(CN3CCCCC3)cc12,17.8 µM (active)
9,Cc1cc(=O)oc2cc(NS(=O)(=O)c3ccccc3)ccc12,35.5 µM (active)
10,Nc1c(C(O)(C(F)(F)F)C(F)(F)F)ccc2ccccc12,35.5 µM (active)
11,Nc1ccc(-c2nc3ccc(N)cc3[nH]2)cc1,39.8 µM (active)
12,CC1=C(C#N)C(c2cccnc2)C2=C(CC(C)(C)CC2=O)N1 (stereo not drawn),28.2 µM (active)
13,O=C(O)c1cccc(NC(=O)C2C3C=CC(C3)C2C(=O)O)c1 (stereo not drawn),31.6 µM (active)
14,COC(=O)Cc1c(C)c2ccc(OC(=O)c3ccccc3)cc2oc1=O,35.5 µM (active)
15,C=CCn1c(N)c(C(=O)OCCC)c2nc3ccccc3nc21,35.5 µM (active)
16,Cc1c(C)c2cc(Cl)c(O)c(CN3CCCCC3)c2oc1=O,14.1 µM (active)
17,CC1CN(S(=O)(=O)c2cccc(-c3cn4cccnc4n3)c2)CC(C)O1 (stereo not drawn),35.5 µM (active)
18,Cc1c(O)c(CN2CCCC2)cc2c3c(c(=O)oc12)CCC3,39.8 µM (active)
19,CCOC(=O)c1cnc2cc(C)ccn2c1=O,35.5 µM (active)
20,CCCCC(NS(=O)(=O)c1ccc(C)cc1)C(=O)Oc1ccc2c3c(c(=O)oc2c1)CCC3 (stereo not drawn),31.6 µM (active)
21,CC1=C(C(=O)Nc2ccccn2)C(c2cn(C)nc2C)C2=C(CCCC2=O)N1 (stereo not drawn),28.2 µM (active)
22,CCOC(=O)c1cc2c(=O)n3ccccc3nc2n(CCCOC)c1=NC(=O)C(C)(C)C,35.5 µM (active)
23,CCCc1cc(NCc2ccccn2)n2c(nc3ccccc32)c1C#N,35.5 µM (active)
24,Fc1ccc(-n2c(-c3cccs3)nc3nc4ccccc4nc32)cc1,3.55 µM (active)

# — PubChem BioAssay AID2242 (National Center for Advancing Translational Sciences (NCATS), 2010)
